Measured values: the supplement of paper PMC11732987, “Enantioselective OTUD7B fragment discovery through chemoproteomics screening and high-throughput optimisation” (Communications Chemistry, 2025)
A number with no mark means an inactive call.

Assays:
Assay in all cases: log2 ratio of Biotin-Ahx-Ub-VS probe labelling (fragment/DMSO); higher = less target engagement (more negative = stronger competition), active = hit call of the paper (q ≤ 0.05, log2 ratio ≤ -1)
Conditions in all cases: compound concentration: 200 uM; treatment time: 3 h
USP9X = USP9X (UniProt Q93008)
Method in brief: (§1)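 HEK293T lysate (495 µg per sample, in Tris/CHAPS/IGEPAL buffer with protease inhibitors) was treated in triplicate with fragment at 200 µM or with DMSO for 3 h. It was then treated with Biotin-Ahx-Ub-VS (0.5 µM final) for 1 h. Labelled DUBs were NeutrAvidin-enriched, digested with LysC and trypsin, and run by diaPASEF LC-MS/MS. Spectronaut label-free quantities were global-median-normalised. Values are average log2 ratios fragment/DMSO by unpaired t-test, using proteins with ≥2 unique peptides.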

UniProt O00487 = biological target: UniProt O00487
Method in brief: as §1

UniProt O00507 = biological target: UniProt O00507
Method in brief: as §1

UniProt P51784 = biological target: UniProt P51784
Method in brief: as §1

UniProt Q5T2D3 = biological target: T1, UniProt Q5T2D3
T1 sequence (whole entry): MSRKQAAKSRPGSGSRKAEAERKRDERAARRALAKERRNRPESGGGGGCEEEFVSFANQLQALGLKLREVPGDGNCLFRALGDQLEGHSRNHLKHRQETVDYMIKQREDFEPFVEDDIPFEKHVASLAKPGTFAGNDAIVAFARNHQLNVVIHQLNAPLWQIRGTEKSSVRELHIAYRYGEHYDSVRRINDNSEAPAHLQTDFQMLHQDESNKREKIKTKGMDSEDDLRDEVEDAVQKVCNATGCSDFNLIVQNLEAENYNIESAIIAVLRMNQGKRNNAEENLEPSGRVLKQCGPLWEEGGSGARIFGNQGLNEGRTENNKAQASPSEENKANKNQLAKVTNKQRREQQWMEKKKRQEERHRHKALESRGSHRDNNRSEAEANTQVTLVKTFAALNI
Method in brief: as §1

UniProt Q8TE49 = biological target: T2, UniProt Q8TE49
T2 sequence (whole entry): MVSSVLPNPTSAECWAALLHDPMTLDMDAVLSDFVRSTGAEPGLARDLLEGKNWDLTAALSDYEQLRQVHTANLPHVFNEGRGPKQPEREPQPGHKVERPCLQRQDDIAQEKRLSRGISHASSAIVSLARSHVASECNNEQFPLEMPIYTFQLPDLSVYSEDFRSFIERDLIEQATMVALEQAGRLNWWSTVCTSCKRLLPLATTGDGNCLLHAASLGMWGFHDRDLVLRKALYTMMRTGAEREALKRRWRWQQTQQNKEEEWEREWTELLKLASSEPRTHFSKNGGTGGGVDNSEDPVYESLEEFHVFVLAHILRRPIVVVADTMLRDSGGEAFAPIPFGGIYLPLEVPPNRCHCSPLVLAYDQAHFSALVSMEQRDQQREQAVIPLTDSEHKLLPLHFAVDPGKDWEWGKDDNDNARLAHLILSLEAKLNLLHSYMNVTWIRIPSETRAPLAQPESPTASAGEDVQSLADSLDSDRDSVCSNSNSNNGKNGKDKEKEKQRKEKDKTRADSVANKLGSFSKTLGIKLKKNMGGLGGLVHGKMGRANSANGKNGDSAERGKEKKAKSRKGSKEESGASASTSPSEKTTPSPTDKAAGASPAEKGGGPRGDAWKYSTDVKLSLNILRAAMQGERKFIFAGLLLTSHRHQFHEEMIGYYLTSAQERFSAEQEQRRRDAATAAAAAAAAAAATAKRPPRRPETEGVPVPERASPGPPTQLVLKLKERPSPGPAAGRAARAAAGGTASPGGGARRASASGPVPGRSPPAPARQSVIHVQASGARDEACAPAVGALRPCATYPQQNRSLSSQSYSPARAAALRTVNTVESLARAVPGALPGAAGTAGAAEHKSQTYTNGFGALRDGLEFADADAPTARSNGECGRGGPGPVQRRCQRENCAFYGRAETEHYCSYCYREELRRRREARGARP
Method in brief: as §1

UniProt Q9P2H5 = biological target: T3, UniProt Q9P2H5
T3 sequence (whole entry): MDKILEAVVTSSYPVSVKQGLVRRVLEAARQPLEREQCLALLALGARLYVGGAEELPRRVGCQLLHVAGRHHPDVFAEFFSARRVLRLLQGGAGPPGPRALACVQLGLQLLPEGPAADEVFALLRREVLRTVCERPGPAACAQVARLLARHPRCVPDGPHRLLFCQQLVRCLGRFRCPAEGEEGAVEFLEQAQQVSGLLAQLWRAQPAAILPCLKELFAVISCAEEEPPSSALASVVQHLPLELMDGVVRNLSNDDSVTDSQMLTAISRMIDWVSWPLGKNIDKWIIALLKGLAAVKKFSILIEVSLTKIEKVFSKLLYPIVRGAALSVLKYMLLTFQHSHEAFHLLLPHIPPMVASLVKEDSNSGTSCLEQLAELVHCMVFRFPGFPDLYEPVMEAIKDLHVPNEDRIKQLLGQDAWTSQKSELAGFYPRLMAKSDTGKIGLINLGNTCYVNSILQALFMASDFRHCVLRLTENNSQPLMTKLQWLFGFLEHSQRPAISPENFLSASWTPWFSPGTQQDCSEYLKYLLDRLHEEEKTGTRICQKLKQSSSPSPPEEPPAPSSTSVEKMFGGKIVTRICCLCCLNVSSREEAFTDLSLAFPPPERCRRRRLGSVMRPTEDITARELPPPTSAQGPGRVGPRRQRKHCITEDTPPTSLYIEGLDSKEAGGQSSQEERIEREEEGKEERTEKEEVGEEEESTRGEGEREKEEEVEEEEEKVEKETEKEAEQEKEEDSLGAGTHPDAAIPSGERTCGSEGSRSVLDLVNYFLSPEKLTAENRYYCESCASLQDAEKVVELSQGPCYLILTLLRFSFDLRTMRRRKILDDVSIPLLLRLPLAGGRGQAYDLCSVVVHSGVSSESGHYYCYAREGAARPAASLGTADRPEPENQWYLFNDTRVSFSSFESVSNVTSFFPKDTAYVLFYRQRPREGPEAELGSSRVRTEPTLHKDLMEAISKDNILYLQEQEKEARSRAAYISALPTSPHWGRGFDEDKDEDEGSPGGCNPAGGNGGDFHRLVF
Method in brief: as §1

UniProt Q9UGI0 = biological target: T4, UniProt Q9UGI0
T4 sequence (whole entry): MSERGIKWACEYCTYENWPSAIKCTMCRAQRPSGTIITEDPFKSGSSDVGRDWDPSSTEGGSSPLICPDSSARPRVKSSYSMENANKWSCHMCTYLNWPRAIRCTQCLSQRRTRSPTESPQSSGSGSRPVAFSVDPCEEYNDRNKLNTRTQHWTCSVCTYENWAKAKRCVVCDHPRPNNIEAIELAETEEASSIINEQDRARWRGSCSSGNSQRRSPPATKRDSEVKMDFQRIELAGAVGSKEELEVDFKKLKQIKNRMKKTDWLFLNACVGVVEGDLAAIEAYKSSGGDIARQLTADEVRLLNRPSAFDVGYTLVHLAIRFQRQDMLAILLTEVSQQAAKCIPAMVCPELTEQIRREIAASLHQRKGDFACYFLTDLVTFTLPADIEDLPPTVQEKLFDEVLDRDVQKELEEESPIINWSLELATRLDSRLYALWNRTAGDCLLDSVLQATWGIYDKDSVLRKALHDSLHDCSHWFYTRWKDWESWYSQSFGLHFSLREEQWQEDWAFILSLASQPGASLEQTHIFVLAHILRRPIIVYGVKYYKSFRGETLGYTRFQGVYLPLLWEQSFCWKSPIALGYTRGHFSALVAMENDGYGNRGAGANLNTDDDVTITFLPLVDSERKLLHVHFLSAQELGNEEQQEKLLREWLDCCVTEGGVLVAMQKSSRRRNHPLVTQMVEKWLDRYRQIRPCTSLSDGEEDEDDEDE
Method in brief: as §1

YOD1 = biological target: T5, YOD1 (UniProt Q5VVQ6)
T5 sequence (whole entry): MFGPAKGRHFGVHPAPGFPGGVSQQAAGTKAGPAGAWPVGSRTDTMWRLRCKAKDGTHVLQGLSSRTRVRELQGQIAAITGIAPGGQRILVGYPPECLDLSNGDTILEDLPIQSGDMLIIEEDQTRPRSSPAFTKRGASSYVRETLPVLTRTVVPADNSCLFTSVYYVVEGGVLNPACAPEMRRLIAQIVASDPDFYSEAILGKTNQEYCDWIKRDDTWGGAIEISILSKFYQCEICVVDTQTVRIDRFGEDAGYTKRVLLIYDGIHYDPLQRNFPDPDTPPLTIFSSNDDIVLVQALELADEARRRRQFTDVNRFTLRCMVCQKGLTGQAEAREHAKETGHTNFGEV
Method in brief: as §1

Chain of USP9X (Q93008 whole entry, the tested form may be a part): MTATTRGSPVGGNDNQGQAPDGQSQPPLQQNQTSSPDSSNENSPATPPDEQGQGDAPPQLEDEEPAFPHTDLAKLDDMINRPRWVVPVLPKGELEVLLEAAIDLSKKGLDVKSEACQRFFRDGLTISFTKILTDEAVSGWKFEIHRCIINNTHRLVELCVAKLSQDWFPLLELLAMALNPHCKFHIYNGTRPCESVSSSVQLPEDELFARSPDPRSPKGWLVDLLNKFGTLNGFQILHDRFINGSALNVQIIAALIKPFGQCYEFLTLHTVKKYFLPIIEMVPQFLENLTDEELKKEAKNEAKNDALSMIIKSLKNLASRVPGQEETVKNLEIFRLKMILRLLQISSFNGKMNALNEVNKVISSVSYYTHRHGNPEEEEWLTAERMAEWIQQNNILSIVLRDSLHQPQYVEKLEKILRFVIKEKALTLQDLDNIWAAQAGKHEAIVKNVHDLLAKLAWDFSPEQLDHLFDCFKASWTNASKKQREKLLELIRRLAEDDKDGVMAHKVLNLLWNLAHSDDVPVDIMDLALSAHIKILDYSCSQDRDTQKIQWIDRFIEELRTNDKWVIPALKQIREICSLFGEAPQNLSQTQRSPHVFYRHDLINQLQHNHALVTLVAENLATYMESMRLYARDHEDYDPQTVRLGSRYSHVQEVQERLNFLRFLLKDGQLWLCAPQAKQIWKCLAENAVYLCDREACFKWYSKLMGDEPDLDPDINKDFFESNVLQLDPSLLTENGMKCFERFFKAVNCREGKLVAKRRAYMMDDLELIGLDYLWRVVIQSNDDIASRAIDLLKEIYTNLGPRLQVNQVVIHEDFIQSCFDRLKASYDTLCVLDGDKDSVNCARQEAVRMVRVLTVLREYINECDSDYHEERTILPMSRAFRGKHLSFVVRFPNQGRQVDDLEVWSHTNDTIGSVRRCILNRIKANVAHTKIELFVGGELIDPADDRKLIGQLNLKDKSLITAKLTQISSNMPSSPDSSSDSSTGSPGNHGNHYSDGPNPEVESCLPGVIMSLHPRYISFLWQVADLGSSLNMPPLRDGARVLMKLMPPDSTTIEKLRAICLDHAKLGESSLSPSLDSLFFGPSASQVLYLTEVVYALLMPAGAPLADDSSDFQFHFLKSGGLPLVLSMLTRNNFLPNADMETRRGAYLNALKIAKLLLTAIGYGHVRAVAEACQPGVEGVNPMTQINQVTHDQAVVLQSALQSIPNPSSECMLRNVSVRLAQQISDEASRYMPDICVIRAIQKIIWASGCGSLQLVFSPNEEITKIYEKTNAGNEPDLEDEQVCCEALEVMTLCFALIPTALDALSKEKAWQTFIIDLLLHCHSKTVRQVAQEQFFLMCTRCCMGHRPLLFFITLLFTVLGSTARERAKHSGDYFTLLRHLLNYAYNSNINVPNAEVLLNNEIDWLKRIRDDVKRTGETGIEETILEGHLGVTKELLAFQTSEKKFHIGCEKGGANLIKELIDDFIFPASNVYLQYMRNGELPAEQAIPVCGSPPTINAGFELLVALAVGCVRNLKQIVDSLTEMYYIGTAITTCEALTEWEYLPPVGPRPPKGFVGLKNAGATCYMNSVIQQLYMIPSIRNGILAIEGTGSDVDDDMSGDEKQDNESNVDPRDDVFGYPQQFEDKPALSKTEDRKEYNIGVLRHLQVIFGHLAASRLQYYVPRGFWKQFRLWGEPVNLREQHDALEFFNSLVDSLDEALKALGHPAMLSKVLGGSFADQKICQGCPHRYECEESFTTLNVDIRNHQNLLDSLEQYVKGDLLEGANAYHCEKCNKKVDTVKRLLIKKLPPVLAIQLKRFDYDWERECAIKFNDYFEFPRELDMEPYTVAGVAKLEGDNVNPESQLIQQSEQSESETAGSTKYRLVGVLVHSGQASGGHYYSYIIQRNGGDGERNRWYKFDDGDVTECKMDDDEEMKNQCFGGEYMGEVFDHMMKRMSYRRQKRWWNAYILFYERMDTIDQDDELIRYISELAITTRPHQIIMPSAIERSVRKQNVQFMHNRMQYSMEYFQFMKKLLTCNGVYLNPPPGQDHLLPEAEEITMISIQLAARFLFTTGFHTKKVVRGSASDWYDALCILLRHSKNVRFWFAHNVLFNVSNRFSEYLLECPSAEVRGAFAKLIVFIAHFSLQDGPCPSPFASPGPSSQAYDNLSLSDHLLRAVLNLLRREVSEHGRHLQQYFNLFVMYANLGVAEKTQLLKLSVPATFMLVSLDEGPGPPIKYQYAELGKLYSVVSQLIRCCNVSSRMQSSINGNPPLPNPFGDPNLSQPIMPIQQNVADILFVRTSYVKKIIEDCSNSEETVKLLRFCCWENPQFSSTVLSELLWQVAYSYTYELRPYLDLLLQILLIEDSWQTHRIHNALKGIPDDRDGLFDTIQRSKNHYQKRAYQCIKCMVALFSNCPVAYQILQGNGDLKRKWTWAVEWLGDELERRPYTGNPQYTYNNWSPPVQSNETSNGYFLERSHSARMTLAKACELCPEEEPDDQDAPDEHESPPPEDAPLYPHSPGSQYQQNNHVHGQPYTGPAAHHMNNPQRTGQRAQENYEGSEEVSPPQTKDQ
Chain of UniProt O00487 (O00487 whole entry): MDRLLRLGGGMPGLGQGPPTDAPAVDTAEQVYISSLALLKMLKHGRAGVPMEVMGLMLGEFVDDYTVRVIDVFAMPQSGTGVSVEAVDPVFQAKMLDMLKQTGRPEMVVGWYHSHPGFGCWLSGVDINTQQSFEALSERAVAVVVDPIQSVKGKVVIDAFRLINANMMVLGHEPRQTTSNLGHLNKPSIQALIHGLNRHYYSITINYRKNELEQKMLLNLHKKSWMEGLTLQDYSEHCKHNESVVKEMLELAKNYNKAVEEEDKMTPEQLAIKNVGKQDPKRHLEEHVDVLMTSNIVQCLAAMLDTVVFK
Chain of UniProt P51784 (P51784 whole entry): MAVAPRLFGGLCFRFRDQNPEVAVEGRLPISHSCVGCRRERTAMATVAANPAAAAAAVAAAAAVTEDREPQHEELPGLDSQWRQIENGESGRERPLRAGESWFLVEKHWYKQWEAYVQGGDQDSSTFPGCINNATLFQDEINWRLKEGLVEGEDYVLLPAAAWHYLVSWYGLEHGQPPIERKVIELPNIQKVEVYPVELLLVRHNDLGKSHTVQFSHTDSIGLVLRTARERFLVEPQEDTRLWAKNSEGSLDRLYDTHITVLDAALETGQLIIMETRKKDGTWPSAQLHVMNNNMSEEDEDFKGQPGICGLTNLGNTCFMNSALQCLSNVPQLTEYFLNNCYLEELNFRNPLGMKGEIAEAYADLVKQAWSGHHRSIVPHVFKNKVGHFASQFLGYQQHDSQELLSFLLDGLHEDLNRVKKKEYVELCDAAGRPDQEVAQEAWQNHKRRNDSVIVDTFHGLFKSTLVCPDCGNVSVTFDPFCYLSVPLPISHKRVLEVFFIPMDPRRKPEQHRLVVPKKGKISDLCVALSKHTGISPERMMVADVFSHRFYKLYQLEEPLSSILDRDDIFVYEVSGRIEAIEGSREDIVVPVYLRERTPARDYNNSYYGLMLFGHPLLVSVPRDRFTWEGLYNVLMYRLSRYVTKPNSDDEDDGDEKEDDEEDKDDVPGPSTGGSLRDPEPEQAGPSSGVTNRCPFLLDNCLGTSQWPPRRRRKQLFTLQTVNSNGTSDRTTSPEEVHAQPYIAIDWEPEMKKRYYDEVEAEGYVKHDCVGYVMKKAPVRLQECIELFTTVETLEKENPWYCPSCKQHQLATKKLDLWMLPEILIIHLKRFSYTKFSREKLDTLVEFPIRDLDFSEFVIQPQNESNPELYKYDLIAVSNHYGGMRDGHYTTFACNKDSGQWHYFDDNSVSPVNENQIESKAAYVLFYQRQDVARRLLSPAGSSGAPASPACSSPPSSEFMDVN

## CC(C)n1nccc1NC(=O)CCl
USP9X
  log2 ratio of Biotin-Ahx-Ub-VS probe labelling: -0.225
UniProt O00487
  log2 ratio of Biotin-Ahx-Ub-VS probe labelling: -0.188
UniProt O00507
  log2 ratio of Biotin-Ahx-Ub-VS probe labelling: -0.0553
UniProt P51784
  log2 ratio of Biotin-Ahx-Ub-VS probe labelling: 0.033
UniProt Q5T2D3
  log2 ratio of Biotin-Ahx-Ub-VS probe labelling: -0.201
UniProt Q8TE49
  log2 ratio of Biotin-Ahx-Ub-VS probe labelling: -1.34 (active)
UniProt Q9P2H5
  log2 ratio of Biotin-Ahx-Ub-VS probe labelling: -0.152
UniProt Q9UGI0
  log2 ratio of Biotin-Ahx-Ub-VS probe labelling: -0.9
YOD1
  log2 ratio of Biotin-Ahx-Ub-VS probe labelling: 0.0661
